Results on 9 compounds are retold here after PubChem BioAssay (Tox21).

The structures appear in SMILES notation. Records with an inconclusive call do not appear. Active and inactive are the calls of the source. Unless noted, the call rests on the fitted dose curve; in most records, active means well fitted curve in the direction sought with a large enough effect in the repeat runs; inconclusive means weak or mixed curves; inactive means no such curve, though single readings can be large; an effect the other way counts as inactive or inconclusive.

A short description of experiment [1]: qHTS assay to identify small molecule HDAC inhibitors (AID 1259364). Further: top concentration of the series differs between compounds; nearly all actives have a fitted effect of over 45% in size. Put shortly:
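Wild-type HCT-116 cells were plated overnight, exposed to compounds for 2 h at 37 °C, then given HDAC-Glo class I/II luminogenic reagent for 30 min at room temperature before luminescence was read.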
(In general: In qHTS, concentration-response curves come from the screen itself.)

Experiment [2] is described as follows: qHTS assay to identify small molecule HDAC inhibitors - cell viability counter screen (AID 1259365). Further: nearly all actives have a fitted effect of over 50% in size. Further: potency means the concentration at half of the fitted maximal effect. Put shortly:
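HCT-116 (wild type), 1,500 cells/well, overnight 37C/5% CO2; compound in DMSO 2hr; CellTiter-Glo 30min RT; luminescence read.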

A short description of experiment [3]: qHTS assay to identify small molecule antagonists of the sonic hedgehog signaling (Shh) pathway (AID 1259369; calls by dose curve; further: nearly all actives have a fitted effect of over 45% in size; further: potency means the concentration at half of the fitted maximal effect). Put shortly:
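NIH/3T3-derived 3T3Gli1-Luc cells with stably integrated Gli1-Luc reporter were preincubated 4hr at 37 C, then given compounds in DMSO plus Shh conditioned medium and incubated 24hr. Firefly luciferase luminescence read after 30min reagent at room temperature.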

Experiment [4] is described as follows: qHTS assay to identify small molecule agonists of the androgen receptor (AR) signaling pathway in the presence of an antagonist - cell viability counter screen (AID 1259379). Further: nearly all actives have a fitted effect of over 25% in size. Further: potency means the concentration at half of the fitted maximal effect. Summed up: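 MDA-kb2 human breast carcinoma cells (stable MMTV-luciferase, AR/GR responsive) were seeded 3,000 cells/well, pre-incubated 5 hr at 37C without CO2, then given 3.0uM nilutamide and compounds at 15 concentrations for 16 hr. Viability was read by CellTiter-Fluor fluorescence.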

Experiment [5] in a line: qHTS assay to identify small molecule agonists of the estrogen receptor beta (ER-beta) signaling pathway - cell viability counter screen (AID 1259380). Further: nearly all actives have a fitted effect of over 30% in size. Further: potency means the concentration at half of the fitted maximal effect. Summed up: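 ER-beta-UAS-bla HEK293T cells in medium with 2% charcoal-stripped FBS were preincubated 6 hr at 37C, dosed with compound in DMSO for 16 hr, then after the bla read, CellTiter-Glo was added for 30 min at room temperature; luminescence recorded.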

A short description of experiment [6]: qHTS assay to identify small molecule antagonists of the estrogen receptor beta (ER-beta) signaling pathway - cell viability counter screen (AID 1259382). Further: nearly all actives have a fitted effect of over 55% in size. Further: potency means the concentration at half of the fitted maximal effect. Summed up: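 ER-beta-UAS-bla HEK293T cells (2,000/well, 2% charcoal-stripped FBS) were pre-incubated 6 hr at 37C, then given compound plus 1nM final 17-beta-estradiol for 16 hr. Viability was read in the same wells by CellTiter-Glo luminescence after 30 min at room temperature.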

Experiment [7] is described as follows: qHTS assay to identify small molecule agonists or antagonists of the thyroid stimulating hormone receptor (TSHR) signaling pathway - wild type cell line counter screen (AID 1259384; calls by dose curve). Summed up: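 Wild-type HEK293 cells were plated 18 h at 37 C/5% CO2, pin-dosed with compound plus Ro20-1724 medium, held 30 min at room temperature, then given cAMP-d2 and anti-cAMP-cryptate; fluorescence was read after 1 h. Fifteen concentrations, triplicate.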

Experiment [8] deals with Thyrotropin receptor (Homo sapiens) (UniProt P16473). Description: qHTS assay to identify small molecule antagonists of the thyroid stimulating hormone receptor (TSHR) signaling pathway (AID 1259385; calls by dose curve; further: nearly all actives have a fitted effect of over 20% in size). Summed up: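 TSHR-HEK293 cells were plated and held 18 h at 37C/5% CO2, then given compound plus Ro20-1724 and stimulated with TSH at 1.5 ng/mL final. After 30 min at room temperature, cAMP was detected with cAMP-d2/anti-cAMP-cryptate (1 h) by fluorescence.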

A short description of experiment [9]: qHTS assay to identify small molecule agonists of the estrogen receptor alpha (ER-alpha) signaling pathway in the presence of an antagonist - cell viability counter screen (AID 1259386).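 Further: cells exposed to compounds for 22 h at 37 °C before the viability read; nearly all actives have a fitted effect of over 30% in size.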 Further: potency means the concentration at half of the fitted maximal effect. Put shortly:
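VM7Luc4E2 cells (endogenous full-length ER-alpha, 4×ERE-luciferase) were held 5 days in phenol red-free medium with 10% charcoal-stripped FBS, plated, then given 10.0nM ICI-182,780 and compounds at 15 concentrations for 22hr at 37C; viability read by CellTiter-Fluor fluorescence.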

Experiment [10] addresses Progesterone receptor (Homo sapiens) (UniProt P06401). Description: qHTS assay to identify small molecule agonists of the progesterone receptor (PR) signaling pathway (AID 1346784; calls by dose curve; further: nearly all actives have a fitted effect of over 30% in size). Put shortly: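 HEK 293T PR-UAS-bla reporter cells, 2% charcoal-stripped FBS; 6 hr settle at 37C/5% CO2, compound (DMSO) 16 hr, LiveBLAzer B/G FRET substrate 2 hr RT, fluorescence intensity read.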

A short description of experiment [11]: qHTS assay to identify small molecule antagonists of the sonic hedgehog signaling (Shh) pathway - cell viability counter screen (AID 1259367). Further: nearly all actives have a fitted effect of over 55% in size. Put shortly:
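After a 4 hr settling period, 3T3 Gli1-Luc cells were treated with DMSO-dissolved chemicals and conditioned medium, kept 24 hr at 37C in 5% CO2, and assayed for viability by CellTiter-Fluor fluorescence following 1 hr reagent incubation.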

The nature of experiment [12]: qHTS assay to identify small molecule agonists of the sonic hedgehog signaling (Shh) pathway (AID 1259368; calls by dose curve; further: series mostly up to about 92 µM; nearly all actives have a fitted effect of over 15% in size). Put shortly:
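NIH/3T3-derived 3T3Gli1-Luc cells carrying a stably integrated Gli1 response element–firefly luciferase reporter were plated, left 4 hr at 37 C, then given compounds in DMSO for 24 hr. Luminescence was read 30 min after adding luciferase reagent.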

For experiment [13], the target named is Estrogen receptor beta (Homo sapiens) (UniProt Q92731). As to the kind of experiment: qHTS assay to identify small molecule agonists of the estrogen receptor beta (ER-beta) signaling pathway (AID 1259377; active means well fitted activation curve with a large enough effect in the signal ratio in the repeat runs, not every such curve was filed as active; the % refers to the signal ratio). Summed up:
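Beta-lactamase reporter readout: fluorescence of LiveBLAzer B/G FRET substrate after 2 h at room temperature, following 16 h compound treatment of ER-beta-UAS-bla HEK293T cells at 37C in 2% charcoal-stripped FBS medium.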

The target is the same in experiment [14]. Description: qHTS assay to identify small molecule antagonists of the estrogen receptor beta (ER-beta) signaling pathway (AID 1259378; active means well fitted inhibition curve with a large enough effect in the signal ratio in the repeat runs, not every such curve was filed as active; the % refers to the signal ratio; further: potency means the concentration at half of the fitted maximal effect). Summed up: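 ER-beta-UAS-bla HEK293T (GripTite) cells in 2% charcoal-stripped FBS medium were preincubated 6 hr at 37C, dosed with compound, then stimulated with 1 nM E2 (final) for 16 hr; beta-lactamase reporter read by B/G FRET fluorescence after 2 hr substrate loading.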

For experiment [15], the target named is Estrogen receptor (Homo sapiens) (UniProt P03372). As to the kind of experiment: qHTS assay to identify small molecule agonists of the estrogen receptor alpha (ER-alpha) signaling pathway in the presence of an antagonist (AID 1259383; calls by dose curve; further: top concentration of the series differs between compounds; nearly all actives have a fitted effect of over 15% in size). Put shortly: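 VM7Luc4E2 cells (endogenous full-length ER-alpha, 4×ERE-luciferase) were precultured 5 days in phenol red-free medium with 10% charcoal-stripped FBS, given 10.0nM ICI-182,780 (final), then treated with compounds at 15 concentrations for 22hr at 37C; luminescence read with ONE-Glo.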

Experiment [16] in a line: qHTS assay to identify small molecule agonists of the sonic hedgehog signaling (Shh) pathway - cell viability counter screen (AID 1259366). Further: nearly all actives have a fitted effect of over 50% in size. Further: potency means the concentration at half of the fitted maximal effect. Summed up:
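CellTiter-Fluor fluorescence read-out, 1 hr at 37C, added after 23hr compound exposure. Cells: 3T3 Gli1-Luc, an NIH/3T3 clone with stably integrated Gli1-Luc reporter, plated 4hr before compound.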

The target of experiment [17] is Androgen receptor (Homo sapiens) (UniProt P10275). As to the kind of experiment: qHTS assay to identify small molecule agonists of the androgen receptor (AR) signaling pathway in the presence of an antagonist (AID 1259381; calls by dose curve; further: nearly all actives have a fitted effect of over 15% in size). Put shortly: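 MDA-kb2 human breast carcinoma cells carrying an MMTV-luciferase reporter (AR- and GR-responsive) were treated with compounds at 15 concentrations plus 3.0uM final nilutamide for 16hr at 37C without CO2; luminescence was read after ONE-Glo addition.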
Sequence of Androgen receptor (Homo sapiens) (P10275 whole entry, looked up): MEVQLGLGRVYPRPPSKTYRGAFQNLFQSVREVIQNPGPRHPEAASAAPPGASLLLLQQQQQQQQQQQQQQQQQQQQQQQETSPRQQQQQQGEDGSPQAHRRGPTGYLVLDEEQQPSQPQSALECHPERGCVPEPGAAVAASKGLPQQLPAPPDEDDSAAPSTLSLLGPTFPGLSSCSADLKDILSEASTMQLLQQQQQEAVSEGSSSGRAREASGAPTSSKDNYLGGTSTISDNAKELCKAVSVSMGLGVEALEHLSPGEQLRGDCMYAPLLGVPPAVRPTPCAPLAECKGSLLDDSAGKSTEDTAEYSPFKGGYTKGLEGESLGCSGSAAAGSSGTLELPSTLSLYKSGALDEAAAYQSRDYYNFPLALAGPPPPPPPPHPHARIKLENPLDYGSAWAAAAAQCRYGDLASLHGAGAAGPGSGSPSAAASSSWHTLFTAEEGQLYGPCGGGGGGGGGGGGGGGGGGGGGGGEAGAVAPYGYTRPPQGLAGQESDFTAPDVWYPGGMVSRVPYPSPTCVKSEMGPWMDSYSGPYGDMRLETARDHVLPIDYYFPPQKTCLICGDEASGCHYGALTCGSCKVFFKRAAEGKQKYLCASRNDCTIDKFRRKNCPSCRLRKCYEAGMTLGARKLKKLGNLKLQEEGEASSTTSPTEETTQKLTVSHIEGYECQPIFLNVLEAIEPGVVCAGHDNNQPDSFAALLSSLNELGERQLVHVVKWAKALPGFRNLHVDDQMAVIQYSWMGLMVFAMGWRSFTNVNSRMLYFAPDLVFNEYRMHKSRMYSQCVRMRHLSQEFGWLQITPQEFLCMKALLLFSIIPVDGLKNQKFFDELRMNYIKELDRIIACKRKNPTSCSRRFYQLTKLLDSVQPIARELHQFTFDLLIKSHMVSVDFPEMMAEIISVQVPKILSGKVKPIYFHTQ

Sequence of Estrogen receptor (Homo sapiens) (P03372 whole entry, looked up): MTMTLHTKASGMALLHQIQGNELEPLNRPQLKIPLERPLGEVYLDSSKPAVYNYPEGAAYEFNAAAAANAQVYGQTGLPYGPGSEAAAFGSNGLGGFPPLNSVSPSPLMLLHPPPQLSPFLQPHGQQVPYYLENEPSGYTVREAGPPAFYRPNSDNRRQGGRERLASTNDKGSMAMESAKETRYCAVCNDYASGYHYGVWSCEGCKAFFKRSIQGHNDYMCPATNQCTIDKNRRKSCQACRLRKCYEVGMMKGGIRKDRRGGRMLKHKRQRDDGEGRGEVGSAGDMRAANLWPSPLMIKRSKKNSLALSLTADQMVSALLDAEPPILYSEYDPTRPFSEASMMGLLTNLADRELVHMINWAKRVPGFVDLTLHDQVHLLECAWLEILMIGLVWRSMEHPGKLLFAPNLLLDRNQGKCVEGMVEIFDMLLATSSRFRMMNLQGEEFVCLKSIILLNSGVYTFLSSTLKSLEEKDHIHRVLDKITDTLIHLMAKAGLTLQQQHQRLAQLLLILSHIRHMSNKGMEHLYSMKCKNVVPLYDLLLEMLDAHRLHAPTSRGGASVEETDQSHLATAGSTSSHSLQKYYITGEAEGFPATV
Sequence of Estrogen receptor beta (Homo sapiens) (Q92731 whole entry, looked up): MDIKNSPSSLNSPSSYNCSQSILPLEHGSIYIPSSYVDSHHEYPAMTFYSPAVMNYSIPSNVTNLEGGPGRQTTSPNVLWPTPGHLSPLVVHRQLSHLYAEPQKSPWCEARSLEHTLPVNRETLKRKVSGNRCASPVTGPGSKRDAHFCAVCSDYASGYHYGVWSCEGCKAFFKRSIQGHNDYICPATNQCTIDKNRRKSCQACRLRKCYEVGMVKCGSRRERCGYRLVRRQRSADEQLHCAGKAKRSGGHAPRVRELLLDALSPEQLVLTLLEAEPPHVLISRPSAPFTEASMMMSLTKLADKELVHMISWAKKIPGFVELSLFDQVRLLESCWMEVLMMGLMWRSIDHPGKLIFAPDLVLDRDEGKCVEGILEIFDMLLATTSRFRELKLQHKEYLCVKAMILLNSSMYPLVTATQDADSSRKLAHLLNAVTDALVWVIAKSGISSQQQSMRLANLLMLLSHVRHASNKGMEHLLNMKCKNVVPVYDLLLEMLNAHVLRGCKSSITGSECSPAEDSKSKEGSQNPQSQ
Sequence of Progesterone receptor (Homo sapiens) (P06401 whole entry, looked up): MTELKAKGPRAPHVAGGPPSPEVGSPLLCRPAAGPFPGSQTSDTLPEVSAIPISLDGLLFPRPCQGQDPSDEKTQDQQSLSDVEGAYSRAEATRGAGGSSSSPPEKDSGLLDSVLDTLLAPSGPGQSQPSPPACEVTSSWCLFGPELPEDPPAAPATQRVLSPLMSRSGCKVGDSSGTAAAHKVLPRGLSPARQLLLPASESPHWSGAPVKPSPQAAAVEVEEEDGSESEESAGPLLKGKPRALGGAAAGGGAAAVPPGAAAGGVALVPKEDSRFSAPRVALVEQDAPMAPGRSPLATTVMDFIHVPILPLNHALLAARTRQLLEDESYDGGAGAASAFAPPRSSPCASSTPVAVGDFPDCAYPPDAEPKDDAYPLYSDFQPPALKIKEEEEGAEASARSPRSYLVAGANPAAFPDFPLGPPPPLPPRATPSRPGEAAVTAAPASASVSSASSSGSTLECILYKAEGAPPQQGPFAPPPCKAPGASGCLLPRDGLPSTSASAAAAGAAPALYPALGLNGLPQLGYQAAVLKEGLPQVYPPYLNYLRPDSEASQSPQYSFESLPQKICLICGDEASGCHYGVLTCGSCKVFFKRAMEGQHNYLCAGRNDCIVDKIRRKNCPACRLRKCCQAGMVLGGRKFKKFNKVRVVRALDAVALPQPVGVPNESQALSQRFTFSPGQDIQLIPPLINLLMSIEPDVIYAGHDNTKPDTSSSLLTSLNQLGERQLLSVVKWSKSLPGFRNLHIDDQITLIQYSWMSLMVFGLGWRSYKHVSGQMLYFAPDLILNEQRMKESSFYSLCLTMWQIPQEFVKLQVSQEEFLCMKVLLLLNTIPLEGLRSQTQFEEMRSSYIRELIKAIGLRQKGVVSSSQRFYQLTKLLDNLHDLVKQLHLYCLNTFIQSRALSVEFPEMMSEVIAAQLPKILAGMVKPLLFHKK
Sequence of Thyrotropin receptor (Homo sapiens) (P16473 whole entry, looked up): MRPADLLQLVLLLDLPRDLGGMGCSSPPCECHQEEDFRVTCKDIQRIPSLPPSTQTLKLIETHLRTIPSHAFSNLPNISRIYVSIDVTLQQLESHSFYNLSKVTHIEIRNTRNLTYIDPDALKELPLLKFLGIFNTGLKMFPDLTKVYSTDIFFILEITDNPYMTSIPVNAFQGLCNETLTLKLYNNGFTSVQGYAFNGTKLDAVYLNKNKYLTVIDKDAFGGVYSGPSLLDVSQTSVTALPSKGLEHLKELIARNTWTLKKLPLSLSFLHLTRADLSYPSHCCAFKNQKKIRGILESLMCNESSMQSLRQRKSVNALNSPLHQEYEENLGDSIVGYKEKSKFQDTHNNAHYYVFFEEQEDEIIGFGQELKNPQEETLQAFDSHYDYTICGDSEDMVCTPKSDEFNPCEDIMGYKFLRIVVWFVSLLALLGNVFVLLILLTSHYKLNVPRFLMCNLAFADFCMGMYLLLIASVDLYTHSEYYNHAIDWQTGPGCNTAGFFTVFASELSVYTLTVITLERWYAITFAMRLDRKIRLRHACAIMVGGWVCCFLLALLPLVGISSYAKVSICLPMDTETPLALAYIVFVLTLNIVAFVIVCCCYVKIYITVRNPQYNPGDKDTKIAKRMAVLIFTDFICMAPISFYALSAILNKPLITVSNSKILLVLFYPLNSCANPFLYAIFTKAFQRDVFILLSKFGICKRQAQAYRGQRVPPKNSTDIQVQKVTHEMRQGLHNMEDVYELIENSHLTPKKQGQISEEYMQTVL

As for `O=[N+]([O-])c1cc(Cl)c(Cl)c(Cl)c1Cl`, the Potency entry in [1], in experiment [2], in experiment [3], in experiment [5], in experiment [6] and in experiment [8] was “inactive” throughout. Moreover, the Potency entry in experiment [9] and in [10] was “inactive” each time. Also, the Potency in [4] is 24.2 µM (active). In addition, the call in [7] was inactive.

Consider `CCc1cc(SCc2sc(-c3ccc(C(F)(F)F)cc3)nc2CN2CCN(c3ccc(OC)cc3)CC2)ccc1OCC(=O)O`, for which the Potency is 24.3 µM (active) in experiment [2]; 5.45 µM (active) in experiment [14]; 43.3 µM (active) in [4]; 4.33 µM (active) in experiment [5]; 4.33 µM (active) in [6]. Moreover, the Potency result in experiment [11], in experiment [12] and in experiment [13] was “inactive” in each case. Moreover, in experiment [7], the outcome was inactive.

In the case of `N=C1N=C(N)c2ccccc21`, the Potency result in experiment [2], in experiment [12], in experiment [6], in experiment [15] and in experiment [9] was “inactive” in each case. In [3], the Potency is 8.63 µM (active).

Regarding `CCOc1nc2cccc(C(=O)OC(C)OC(=O)OC3CCCCC3)c2n1Cc1ccc(-c2ccccc2-c2nn[nH]n2)cc1` (stereo unspecified), the Potency entry in experiment [1], in experiment [12], in experiment [13], in [15], in experiment [8] and in experiment [9] was “inactive” throughout. In addition, the figures for the Potency in experiment [3], in experiment [5] and in [6] were 21.7 µM (active), 13.7 µM (active) and 19.3 µM (active), respectively. In addition, in experiment [7], the call was inactive.

On to `Cc1[nH]cnc1C[C@H]1CCc2c(C)c3ccccc3n2C1=O`, for which the Potency entry in [1], in experiment [2], in [12] and in experiment [13] was “inactive” each time. For the same compound, the figures for the Potency in [3], in [14] and in experiment [5] were 18.9 µM (active), 29.9 µM (active) and 4.74 µM (active), respectively. Moreover, the compound was classed as inactive in experiment [7].

With `CNc1ccc(O)cc1`, the Potency in experiment [2] was 48.5 µM (active); in experiment [16], 12.2 µM (active); in experiment [5], 30.6 µM (active); in [6] it was 61 µM (active); in experiment [9], 61 µM (active).

`CCCCCCCCn1sc(Cl)c(Cl)c1=O`: the Potency result in [1], in experiment [2], in experiment [12], in [13], in experiment [15] and in experiment [9] was “inactive” in each case. Besides, the Potency entry in experiment [10] is “inactive”. Moreover, the Potency in experiment [5] is 12.2 µM (active). For the same compound, the compound was called inactive in experiment [7].

Take `CCC(CN)=C(c1ccccc1)c1ccccc1`: the Potency result in experiment [2], in [16], in experiment [11], in [12], in experiment [13] and in experiment [17] was “inactive” throughout. The Potency entry in [15], in experiment [9] and in experiment [10] was “inactive” throughout. In addition, the Potency in [14] is 23.7 µM (active); in experiment [5], 21.1 µM (active). Also, the compound was called inactive in experiment [7].

Consider `CCCCCCCCS(=O)C(C)Cc1ccc2c(c1)OCO2` (stereo unspecified), for which the Potency result in [1], in [2], in [12], in experiment [13], in experiment [4] and in [17] was “inactive” in each case. Further, the Potency entry in experiment [6], in experiment [15], in experiment [9] and in [10] was “inactive” each time. Further, the Potency in experiment [3] is 31.2 µM (active). The compound was called inactive in experiment [7].
